Test results as given in PubChem BioAssay (NCI).
The panel holds about 83,000 compounds, 20% with a hit somewhere; the sample as a whole holds those more often.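 Activity criterion: percent growth below 10, measured after cells in 96-well plates were exposed to a single compound concentration for 48 hours.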 Unmarked numbers belong to inactive results. Active and inactive are the calls of the source.

Tests used:
Assay in all cases: NCI-60 one-dose screen, 48 h (100 = growth as untreated, 0 = no growth, -100 = all killed)
Settings in all cases: 10 µM unless noted
[1] = test system: NCI-H23 lung
[2] = test system: NCI-H322M lung
[3] = test system: HOP-62 NSCLC
[4] = test system: NCI-H460 lung
[5] = test system: NCI-H522 lung
[6] = test system: A549/ATCC NSCLC
[7] = test system: 786-0 renal
[8] = test system: COLO 205 colon
[9] = test system: DU-145 prostate
[10] = test system: NCI-H226 lung

Row | SMILES | growth [1] | growth [2] | growth [3] | growth [4] | growth [5] | growth [6] | growth [7] | growth [8] | growth [9] | growth [10]
1 | O=C(C=C=Nc1ccccc1)C(=O)N=C=Cc1ccccc1 | 63.3% | 93.9% | 90.5% | 92.2% | -82.5% (active) | 79.8% | 79.3% | 13.5% | 40.2% | 
2 | Cn1cc(-c2csc(-c3c[nH]c4ncccc34)n2)c2cc(Br)cnc21 |  | 59.9% | -19.7% (active) | 7.22% (active) | -2.08% (active) | 5.11% (active) | 20% |  |  | 49%
3 | CC(=O)Oc1ccc(C23c4ccccc4C2(OC(C)=O)c2cc(OC(C)=O)ccc23)cc1 (stereo unspecified) | 96.2% | 107% | 53.1% | 88.7% |  | 97% | 69.3% | 95.5% | 103% | 
4 | COC(=O)[C@]12CC[C@@H](C)[C@H](C)[C@@H]1C1=CC[C@@H]3[C@@]4(C)C=C(O)C(=O)[C@@]5(C)COC(=C54)C[C@@]3(C)[C@]1(C)CC2 | -73.1% (active) | -25.3% (active) | -50.8% (active) | -66.2% (active) | -70.2% (active) | -59.5% (active) | -89.5% (active) | -63.9% (active) | -80.7% (active) | 
5 | CCCCCCCC/C=C/CCCCCCCC1=NC(C)(C)CN1CC(C)O (stereo unspecified) | 67% | 53.9% | 36.5% | -34.9% (active) |  | 27.9% | 59% | -91.3% (active) | 69.2% | 
6 | O=C1NC(=O)/C(=C\c2ccccc2)C2=C1CCCC2 | -44.7% (active) | 107% | 119% | 85.5% | -87.4% (active) |  | 61.7% | -63.2% (active) | 25.7% | 
7 | Cc1cc(N2CCOCC2)nc(N2CCOCC2)n1 |  | 92.2% | 82.2% | 99.4% |  | 98.1% | 92.7% | 118% | 117% | 110%
8 | C/C(=N/N=C(N)N)c1ccc(N)cc1 |  | 79.2% | 91.5% | 106% |  | 103% | 96% |  | 107% | 102%
9 | CC1CC(C)/C(=N/NC(N)=O)C(C(O)CC2CCC(=O)NC2=O)C1 (stereo unspecified) |  | 14.4% | 49.3% | 31.7% | 18% | 27.7% | 25% | 42.1% | 37.4% | 42.3%
10 | Nc1ccc2c(c1)/C(=N/O)c1cc([N+](=O)[O-])ccc1-2 |  | 42% | 91.7% | 27.3% | 55.1% | 49.2% | 63.1% | 104% | 46.4% | 76.3%
11 | NC(=O)c1ncn([C@@H]2O[C@H](CO)[C@@H](O)[C@H]2O)n1 |  | 88.3% | 97.2% | 100% | 70.6% | 91.2% | 95.6% | 82.6% | 82.7% | 106%
12 | CN1CCCC1c1cccnc1 (stereo unspecified) |  | 105% | 113% | 98.6% | 17.3% |  | 108% | 105% | 110% | 
13 | OC(c1cc(C(F)(F)F)nc2c(C(F)(F)F)cccc12)C1CCCCN1 (stereo unspecified) |  | 64.8% | 74.4% | 13.8% | -4.33% (active) |  | 56.7% | 29.3% | 78.8% | 73.1%
14 | Cc1nn(-c2ccc(Cl)cc2)c2nc3c(nc12)C(=O)C(=O)c1ccccc1-3 |  | 65.1% | 72.1% | 5.27% (active) |  | 18.2% | 89.5% | 54.3% | -22% (active) | 65.2%
15 | Oc1ccccc1/C=N\Nc1ccccc1 |  | 59.9% | 65.6% | 30.9% | 10.5% | 36.8% | 43.3% | 115% | 58.5% | 39.4%
16 | CCC(=O)Nc1ccccc1C#C/C=C\C#Cc1ccccc1C(F)(F)F |  | 37.4% | 54.5% | 10.2% | 68.2% | 64.2% | 50.5% | 59.4% | 40% | 52.5%
17 | CCN(CC)CCCNCCCNc1cc(OC)cc2cccnc12 |  |  | 92.3% | 103% | 93.1% | 92.4% | 94.4% | 24.6% | 104% | 
18 | N#CCNc1ccccc1N |  |  | 85.2% | 101% | 65.4% | 92.2% | 99% | 90.2% | 106% | 101%
19 | N=c1ccn2c(n1)O[C@@H]1[C@@H](O)[C@H](CO)O[C@@H]12 |  | 82.2% | 47.7% | 12.3% | 39.4% | 22.2% | 31.1% | 49.3% | 51.4% | 92.4%
20 | Nc1ccc2c3c(cccc13)-c1ccccc1-2 |  | 75.1% | 100% | 99.1% | 68.5% | 85.1% | 68.4% | 96.5% | 109% | 55.5%
21 | Cc1c(C(N)=O)sc2ncn(CC(=O)Nc3ccc(Cl)cc3)c(=O)c12 |  | 114% | 97% | 110% | 141% | 106% | 104% |  | 126% | 105%
22 | COc1ccc(C2=NNC(c3cc(Cc4ccc(O)c(C5CC(c6ccc(OC)cc6)=NN5)c4)ccc3O)C2)cc1 (stereo unspecified) |  | 32.1% | 60% | 27.5% | -7.59% (active) | 35.2% | 56.1% |  | 69.3% | 82.6%

Row | SMILES | growth [1] | growth [2] | growth [3] | growth [4] | growth [5] | growth [6] | growth [7] | growth [8] | growth [9] | growth [10]
23 | COc1ccc(C2CC(c3ccc(OC)c(OC)c3)=NN2C(=O)c2cc(OC)c(OC)c(OC)c2)c(OC)c1 (stereo unspecified) |  | 94.8% | 76.1% | 78.5% | 33.9% | 82.8% | 66.8% | 63.9% | 101% | 76.4%
24 | O=C1N(C2CCCCC2)C(=O)N1C1CCCCC1 |  | 35.2% | 57.5% | 39% | 17.3% | 34.5% | 53.5% | 62% | 38.7% | 46%
25 | O=C1/C(=C/c2ccc3cccc(Cl)c3n2)SC(=S)N1CCc1ccc(O)cc1 |  | 91.6% | 86.7% | 99.1% | 54.9% | 93.6% | 94.2% | 107% | 101% | 86.1%
26 | Cn1c(N)c(N=O)c(=O)[nH]c1=O |  | 112% | 103% | 107% |  | 97.9% | 101% |  | 112% | 
27 | COc1ccc(/C=N/NC(=O)c2ccc(S(C)(=O)=O)cc2)cc1OC |  | 92.1% | 97.2% | 109% | 84.4% |  | 99.5% | 107% | 99.8% | 93.5%
28 | CC/C(=C\c1ccc(N(C)C)cc1)c1nc2ccccc2c(=O)[nH]1 |  | 104% | 108% | 102% | 103% | 98% | 94.6% |  | 105% | 110%
29 | O=C(C(=O)N1CCCCC1)c1ccc(OC2OC(CO)C(O)C(O)C2O)cc1 (stereo unspecified) |  | 116% | 104% | 114% | 85.3% | 101% | 106% |  | 115% | 102%
30 | CC(=O)c1cc(C(=O)c2ccc3c(c2)Sc2ccccc2N3)c2c(C)cc(C)cn12 |  | 44.9% | 20.8% | 0.69% (active) | -31.2% (active) | 3.95% (active) | 4% (active) | -37.4% (active) | 2.22% (active) | 30%
31 | O=C(Nc1ccc(OCc2nnc(-c3ccccc3)o2)c(F)c1)Nc1ccc(Cl)c(C(F)(F)F)c1 |  | 28.8% | 13.6% | -0.0623% (active) | 13.9% | 11.6% | 53.2% | -46.3% (active) | 10% | 59.3%
32 | CN1C(=O)C(=Cc2cn(Cc3ccccc3)c3ccc(Br)cc23)C(=O)N(C)C1=O |  | 93.8% | 85.8% | 35.1% | 94.4% | 88.5% | 98.2% | 89.6% | 97.1% | 32.3%
33 | c1coc([C@@H]2C[C@@H]3Cc4ccc5ccccc5c4N2O3)c1 |  | 106% | 88.6% | 117% | 86.8% | 94.9% | 103% | 130% | 120% | 107%
34 | COc1cc2c(c(OC)c1OC)CCc1cnoc1-2 |  | 107% | 156% | 106% | 102% | 103% | 155% | 134% | 116% | 102%
35 | Cc1ccc(NC(=O)COC(=O)c2ccc(S(=O)(=O)N3CCCCCC3)cc2)cc1 |  | 131% | 96.4% | 106% | 96% | 97.2% | 103% |  | 108% | 90.8%
36 | CCOc1nc(-c2ccccc2)cc2c(O)c(-c3nnco3)[nH]c(=O)c12 |  | 65.3% | 47.9% | 28.2% | 5.8% (active) | 38.9% | 57.9% | 72.2% | 50.8% | 64.2%
37 | Cc1ccc(C(C)C)cc1NC(=O)Nc1ccc([N+](=O)[O-])cc1 |  | 43.2% | -0.0828% (active) | -1.38% (active) | -19.8% (active) | 9.96% (active) | 8.79% (active) | -35.4% (active) | 12.2% | 27.3%
38 | CCOc1cc(-c2ccc[nH]2)[nH]c1/C=C1\N=C(C)C(C(=O)OC)=C1C |  | -61.8% (active) | -58% (active) | -79.4% (active) | -50.1% (active) | -47.1% (active) | -50.2% (active) | -78.6% (active) | -65.5% (active) | -61.9% (active)
39 | COc1ccc2[nH]cc(/C=C3/C(=O)Nc4ccc(Cl)cc43)c2c1 |  | 57.1% | 64.8% | 46.1% | -7.27% (active) | 56.6% | 43.2% | 63.8% | 47.6% | 60.1%
40 | OCCOc1c(Cl)cc(Cl)cc1Cl |  | 114% | 108% | 108% | 108% | 93.9% | 104% | 114% | 115% | 111%
41 | Oc1ccccc1C=Nc1ccccc1N=Cc1ccccc1O.[Cu+2] |  | 51.1% | 66% | 84.1% | 14.9% | 66% | 90.9% | 83.7% | 68.5% | 71.1%
42 | CCCCCCCCCCC[C@@H](C[C@H]1OC(=O)[C@H]1CCCCCC)OC(=O)[C@@H](CC(C)C)NC=O |  | 94.2% | 72.3% | 42.9% | 59.9% | 83.6% | 44.8% | 81% | 92.2% | 
43 | CCCCCCC(C)(O)c1ccccc1 (stereo unspecified) |  | 126% | 105% | 110% | 100% | 110% | 108% | 114% | 118% | 106%
44 | O=C(O)c1ccc(NC(=O)c2cccc(Nc3ccnc(C(F)(F)F)c3)c2)cc1 |  | 101% | 107% | 107% | 87% | 106% | 97.9% | 112% | 116% | 99.8%
